Experimental data taken from ChEMBL document CHEMBL1961873, “Compounds: GSK PKIS; Assays: Nanosyn kinase panel” (2012).

What was measured:
[1] = molecular target: Tyrosine-protein kinase Fer (Homo sapiens) (UniProt P16591); settings: at 1 µM
[2] = molecular target: Tyrosine-protein kinase Fes/Fps (Homo sapiens) (UniProt P07332); settings: at 0.1 µM
[3] = molecular target: Tyrosine-protein kinase Fes/Fps (Homo sapiens) (UniProt P07332); settings: at 1 µM
[4] = molecular target: Fibroblast growth factor receptor 1 (Homo sapiens) (UniProt P11362); settings: at 0.1 µM
[5] = molecular target: Fibroblast growth factor receptor 1 (Homo sapiens) (UniProt P11362); settings: at 1 µM
[6] = molecular target: Fibroblast growth factor receptor 2 (Homo sapiens) (UniProt P21802); settings: at 0.1 µM
[7] = molecular target: Fibroblast growth factor receptor 2 (Homo sapiens) (UniProt P21802); settings: at 1 µM
[8] = molecular target: Fibroblast growth factor receptor 3 (Homo sapiens) (UniProt P22607); settings: at 0.1 µM
[9] = molecular target: Fibroblast growth factor receptor 3 (Homo sapiens) (UniProt P22607); settings: at 1 µM
[10] = molecular target: Fibroblast growth factor receptor 4 (Homo sapiens) (UniProt P22455); settings: at 0.1 µM;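 further: values are mean percent inhibition of FGFR4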
Chain of Fibroblast growth factor receptor 4 (Homo sapiens) (P22455 22-802 limits assumed): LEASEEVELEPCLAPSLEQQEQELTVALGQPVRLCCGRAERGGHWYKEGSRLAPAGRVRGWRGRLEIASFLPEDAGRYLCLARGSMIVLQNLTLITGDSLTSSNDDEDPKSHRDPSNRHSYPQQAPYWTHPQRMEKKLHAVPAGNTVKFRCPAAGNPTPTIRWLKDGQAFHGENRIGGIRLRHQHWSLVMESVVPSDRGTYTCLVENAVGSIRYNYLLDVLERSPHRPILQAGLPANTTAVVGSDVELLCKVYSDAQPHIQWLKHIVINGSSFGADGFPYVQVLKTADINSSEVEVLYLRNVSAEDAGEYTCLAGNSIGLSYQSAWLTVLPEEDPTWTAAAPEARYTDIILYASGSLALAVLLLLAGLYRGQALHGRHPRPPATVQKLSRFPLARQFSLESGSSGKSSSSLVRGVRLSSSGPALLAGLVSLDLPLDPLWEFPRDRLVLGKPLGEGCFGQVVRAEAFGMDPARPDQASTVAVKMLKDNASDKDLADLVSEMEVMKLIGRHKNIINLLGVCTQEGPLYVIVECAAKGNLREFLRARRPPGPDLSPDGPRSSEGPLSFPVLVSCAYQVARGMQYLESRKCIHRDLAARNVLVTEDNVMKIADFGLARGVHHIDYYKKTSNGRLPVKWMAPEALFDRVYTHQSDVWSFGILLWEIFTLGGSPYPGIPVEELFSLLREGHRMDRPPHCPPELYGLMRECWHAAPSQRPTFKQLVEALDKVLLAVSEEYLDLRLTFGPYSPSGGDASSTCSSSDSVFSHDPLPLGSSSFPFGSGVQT

Chain of Fibroblast growth factor receptor 3 (Homo sapiens) (P22607 23-806 limits assumed): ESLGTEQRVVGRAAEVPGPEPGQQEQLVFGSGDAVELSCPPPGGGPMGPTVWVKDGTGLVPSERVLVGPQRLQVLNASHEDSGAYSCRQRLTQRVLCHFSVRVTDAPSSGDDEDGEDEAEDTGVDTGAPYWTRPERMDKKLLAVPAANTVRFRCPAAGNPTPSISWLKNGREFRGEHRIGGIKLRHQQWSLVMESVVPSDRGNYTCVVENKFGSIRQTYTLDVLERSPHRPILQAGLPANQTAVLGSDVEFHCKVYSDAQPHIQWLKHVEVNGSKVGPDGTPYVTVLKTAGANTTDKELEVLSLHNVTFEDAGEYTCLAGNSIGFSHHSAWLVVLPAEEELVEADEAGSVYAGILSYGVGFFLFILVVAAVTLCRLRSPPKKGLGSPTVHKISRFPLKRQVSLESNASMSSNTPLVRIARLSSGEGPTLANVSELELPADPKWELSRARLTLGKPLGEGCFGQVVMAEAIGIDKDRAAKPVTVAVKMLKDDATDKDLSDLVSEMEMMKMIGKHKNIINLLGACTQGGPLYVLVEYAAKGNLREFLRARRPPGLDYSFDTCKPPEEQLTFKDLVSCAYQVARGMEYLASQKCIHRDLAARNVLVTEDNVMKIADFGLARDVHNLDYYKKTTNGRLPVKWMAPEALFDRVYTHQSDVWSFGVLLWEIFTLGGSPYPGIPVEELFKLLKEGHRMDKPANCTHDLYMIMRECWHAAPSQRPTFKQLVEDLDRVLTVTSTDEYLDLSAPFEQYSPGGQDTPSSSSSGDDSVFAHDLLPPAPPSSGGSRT
Chain of Tyrosine-protein kinase Fer (Homo sapiens) (P16591 whole entry, looked up): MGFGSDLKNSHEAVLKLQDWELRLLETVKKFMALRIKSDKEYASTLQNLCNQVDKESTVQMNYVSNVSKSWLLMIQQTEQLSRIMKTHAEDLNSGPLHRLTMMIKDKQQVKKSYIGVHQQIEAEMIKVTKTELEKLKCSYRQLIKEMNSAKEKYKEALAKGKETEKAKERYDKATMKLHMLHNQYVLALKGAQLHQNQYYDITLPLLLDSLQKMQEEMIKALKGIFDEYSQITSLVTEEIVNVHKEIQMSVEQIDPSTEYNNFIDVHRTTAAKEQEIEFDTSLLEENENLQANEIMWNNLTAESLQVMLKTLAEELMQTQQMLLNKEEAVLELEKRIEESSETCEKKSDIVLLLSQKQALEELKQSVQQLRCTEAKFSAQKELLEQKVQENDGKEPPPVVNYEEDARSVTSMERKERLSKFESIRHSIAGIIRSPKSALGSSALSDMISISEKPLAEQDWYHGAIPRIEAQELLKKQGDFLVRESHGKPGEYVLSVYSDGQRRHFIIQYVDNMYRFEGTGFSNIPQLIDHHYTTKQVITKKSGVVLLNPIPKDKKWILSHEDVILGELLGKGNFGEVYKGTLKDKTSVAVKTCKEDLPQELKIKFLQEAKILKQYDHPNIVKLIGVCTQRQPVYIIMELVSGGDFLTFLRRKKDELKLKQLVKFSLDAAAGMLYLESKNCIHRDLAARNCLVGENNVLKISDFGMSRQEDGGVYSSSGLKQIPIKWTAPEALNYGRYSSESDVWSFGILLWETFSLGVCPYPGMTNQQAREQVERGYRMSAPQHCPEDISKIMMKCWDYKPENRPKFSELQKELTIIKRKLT
Chain of Fibroblast growth factor receptor 2 (Homo sapiens) (P21802 22-821 limits assumed): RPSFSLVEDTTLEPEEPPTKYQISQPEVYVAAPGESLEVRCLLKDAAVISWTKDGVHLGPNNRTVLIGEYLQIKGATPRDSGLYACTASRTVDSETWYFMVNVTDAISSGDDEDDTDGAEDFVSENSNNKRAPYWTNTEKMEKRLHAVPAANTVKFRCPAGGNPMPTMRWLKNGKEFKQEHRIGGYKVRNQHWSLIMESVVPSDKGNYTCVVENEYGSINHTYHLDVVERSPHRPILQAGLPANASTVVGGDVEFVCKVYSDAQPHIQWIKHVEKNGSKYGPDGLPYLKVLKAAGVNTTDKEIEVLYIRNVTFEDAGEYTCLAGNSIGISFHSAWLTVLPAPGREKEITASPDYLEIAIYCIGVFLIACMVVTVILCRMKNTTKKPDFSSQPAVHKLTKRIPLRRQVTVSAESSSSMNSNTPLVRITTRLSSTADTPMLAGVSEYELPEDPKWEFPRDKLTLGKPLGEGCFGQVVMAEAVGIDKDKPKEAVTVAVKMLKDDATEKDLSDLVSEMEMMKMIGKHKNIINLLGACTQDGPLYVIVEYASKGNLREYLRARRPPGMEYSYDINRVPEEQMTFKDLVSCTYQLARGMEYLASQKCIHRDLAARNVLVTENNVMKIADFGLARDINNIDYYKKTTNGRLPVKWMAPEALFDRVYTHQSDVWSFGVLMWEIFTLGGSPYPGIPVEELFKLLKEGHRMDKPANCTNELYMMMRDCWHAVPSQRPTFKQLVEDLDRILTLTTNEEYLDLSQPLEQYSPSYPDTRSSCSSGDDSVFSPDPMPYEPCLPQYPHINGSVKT
Chain of Fibroblast growth factor receptor 1 (Homo sapiens) (P11362 22-822 limits assumed): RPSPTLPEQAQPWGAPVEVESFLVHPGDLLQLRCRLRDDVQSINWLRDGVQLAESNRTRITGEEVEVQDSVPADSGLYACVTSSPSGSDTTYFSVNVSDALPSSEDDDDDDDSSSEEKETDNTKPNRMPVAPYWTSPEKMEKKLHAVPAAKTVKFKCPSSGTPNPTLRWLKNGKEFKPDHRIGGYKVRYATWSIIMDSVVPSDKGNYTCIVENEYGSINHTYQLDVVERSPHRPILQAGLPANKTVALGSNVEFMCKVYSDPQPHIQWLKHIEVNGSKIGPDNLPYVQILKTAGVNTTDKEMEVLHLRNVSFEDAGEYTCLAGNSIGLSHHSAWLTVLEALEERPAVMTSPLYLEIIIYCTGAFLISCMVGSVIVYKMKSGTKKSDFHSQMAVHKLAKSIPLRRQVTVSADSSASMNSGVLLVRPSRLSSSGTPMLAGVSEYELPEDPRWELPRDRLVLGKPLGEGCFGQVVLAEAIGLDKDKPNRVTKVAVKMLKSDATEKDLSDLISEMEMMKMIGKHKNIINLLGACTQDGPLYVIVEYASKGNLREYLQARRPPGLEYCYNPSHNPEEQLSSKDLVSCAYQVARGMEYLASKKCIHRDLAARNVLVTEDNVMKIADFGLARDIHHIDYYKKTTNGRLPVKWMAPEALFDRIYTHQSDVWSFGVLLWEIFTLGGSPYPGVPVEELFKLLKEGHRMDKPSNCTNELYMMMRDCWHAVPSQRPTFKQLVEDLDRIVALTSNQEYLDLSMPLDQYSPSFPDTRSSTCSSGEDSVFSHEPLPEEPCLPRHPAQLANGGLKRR
Chain of Tyrosine-protein kinase Fes/Fps (Homo sapiens) (P07332 whole entry): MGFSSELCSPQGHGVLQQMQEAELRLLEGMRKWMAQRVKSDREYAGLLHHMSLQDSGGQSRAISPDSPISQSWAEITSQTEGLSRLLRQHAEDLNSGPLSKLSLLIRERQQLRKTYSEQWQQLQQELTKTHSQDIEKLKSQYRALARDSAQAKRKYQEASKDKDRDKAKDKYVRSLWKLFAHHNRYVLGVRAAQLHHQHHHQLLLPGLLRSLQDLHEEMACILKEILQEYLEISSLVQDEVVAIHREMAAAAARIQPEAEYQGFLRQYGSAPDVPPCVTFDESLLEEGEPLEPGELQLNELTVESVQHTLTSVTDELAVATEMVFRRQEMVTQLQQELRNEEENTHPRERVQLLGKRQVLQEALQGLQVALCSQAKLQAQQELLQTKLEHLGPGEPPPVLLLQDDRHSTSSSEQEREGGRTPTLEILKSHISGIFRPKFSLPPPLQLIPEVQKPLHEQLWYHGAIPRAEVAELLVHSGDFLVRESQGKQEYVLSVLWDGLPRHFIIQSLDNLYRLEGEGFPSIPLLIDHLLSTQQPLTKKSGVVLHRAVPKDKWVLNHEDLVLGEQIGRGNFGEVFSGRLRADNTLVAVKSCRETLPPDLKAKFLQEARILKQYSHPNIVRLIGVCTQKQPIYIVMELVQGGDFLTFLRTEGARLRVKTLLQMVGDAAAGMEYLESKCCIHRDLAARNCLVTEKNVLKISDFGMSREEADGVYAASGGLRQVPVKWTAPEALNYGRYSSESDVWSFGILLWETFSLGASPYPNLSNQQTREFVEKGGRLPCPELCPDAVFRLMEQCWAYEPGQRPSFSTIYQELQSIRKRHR

SMILES | inhibition [1] [%] | inhibition [2] [%] | inhibition [3] [%] | inhibition [4] [%] | inhibition [5] [%] | inhibition [6] [%] | inhibition [7] [%] | inhibition [8] [%] | inhibition [9] [%] | inhibition [10] [%]
O=C(Nc1n[nH]c2cc(-c3ccc(F)cc3)ccc12)C1CC1 | 1.55 | 1.98 | 2.43 | 3.72 | 5.84 | 1.37 | 3.08 | 4.83 | 3.2 | -1.21
Clc1ccc(-c2nn3ncccc3c2-c2ccnc(Nc3ccccc3)n2)cc1 | 4.34 | 0.87 | 1.62 | -0.82 | 7.85 | 0.58 | 10.3 | 4.85 | 6 | 1.52
COC(=O)Nc1nc2ccc(S(=O)(=O)c3ccc(NC(=O)Nc4cc(C(F)(F)F)ccc4F)cc3)cc2[nH]1 | 2.04 | 2.47 | 2.5 | 3.55 | 2.11 | 2.63 | 7.81 | 4.85 | 4.38 | -1.95
CNC(=O)c1cccc(C#Cc2cncnc2Nc2ccc(OCc3cccc(F)c3)c(Cl)c2)c1 | 2.2 | 0.17 | 1.47 | -1.46 | 0.26 | 0.94 | 8.07 | 1.87 | – | 0.5
COc1ccc(-c2cc3c(N)ncnc3o2)cc1 | 1.69 | -0.35 | -0.8 | -5.35 | – | -1.74 | -4.78 | -0.11 | -2.94 | 2.88
CC1=C(C(=O)Nc2cc(Cl)c3[nH]ncc3c2)C(c2ccc(C(F)(F)F)cc2)CC(=O)N1 (configuration not stated) | 3.32 | 2.07 | 2.33 | -0.25 | 2.9 | 3.38 | 3.56 | 9.2 | 3.77 | 2.42
NS(=O)(=O)c1ccc(Nc2ncc(-c3ccccc3)o2)cc1 | 4.95 | 2.8 | 4.88 | 6.58 | 8.69 | 7.74 | 16.1 | 7.08 | 11.2 | 2.06
CCN1CCC(CC(=O)Nc2n[nH]c3nnc(-c4cccc(F)c4F)cc23)CC1 | 1.74 | 2.37 | 2.12 | 0.21 | 0.41 | 0.64 | 3.38 | -1.19 | 1.89 | 0.88
CCn1c(-c2nonc2N)nc2cnc(Oc3cccc(NC(=O)c4ccc(N(C)C)cc4)c3)cc21 | 2.5 | 0.77 | 1.31 | 3.11 | 0.12 | -0.14 | 3.9 | 2.5 | 3.54 | 1.51
Nc1nc(-c2ccc(F)cc2)c(-c2ccc3ncccc3n2)s1 | 11.1 | 3.07 | 4.26 | 4.21 | 4.14 | 4.62 | 11.8 | 8.15 | 11.4 | 1.96
FC(F)(F)c1cccc(-c2nn3ncccc3c2-c2ccnc(Nc3ccc4c(c3)OCCO4)n2)c1 | 10.8 | 1.96 | 3.62 | 2.8 | 5.15 | 1.92 | 9.05 | 4.74 | 7.93 | 0.03
Fc1ccc(-c2nn3ncccc3c2-c2ccnc(Nc3ccc4c(c3)OCCO4)n2)cc1 | 13.8 | 3.45 | 6.43 | 4.68 | 15.9 | 5.02 | 23.5 | 4.66 | 13.5 | -2
CC(C)(CO)CNC(=O)c1ccc2c(c1)/C(=N/Nc1ccc(S(N)(=O)=O)cc1)C(=O)N2 | – | -0.1 | 0.22 | -4.71 | 1.07 | 0.16 | 6.9 | 4.13 | 5.3 | 0.38
COc1cccc(-c2c[nH]c3c(N/N=C/c4ccncc4)ncnc23)c1 | 8.57 | 1.82 | 2.81 | 0.74 | 6.34 | 1.79 | 9.49 | 4.63 | 8.05 | 4.93
NC(=O)c1sc(-n2cnc3ccc(C(F)(F)F)cc32)cc1OCc1ccccc1Br | 2.2 | 1.79 | 2.43 | 4.99 | 5.11 | 4.53 | 4.28 | 5.08 | 3.54 | 4.08
COc1ccc(-c2cc(-c3c[nH]nc3-c3ccccn3)ccn2)cc1 | 7.83 | 3.39 | 3.93 | 1.12 | -0.51 | 1.91 | 4.55 | 8.17 | 5.23 | -2.23
COc1ccc(-c2nn3ncccc3c2-c2ccnc(Nc3ccc4c(c3)OCCO4)n2)cc1 | 11.8 | 4.35 | 7.51 | -2.89 | 11.2 | 3.13 | 22.1 | 3.94 | 12.6 | 1.59
